According to the supplement of paper PMC10338343:
± gives the standard deviation. The full ranking holds about 8,200 sequences; the median of “pre-steady-state target cleavage rate” is about 0.024, and the highest 2% start at about 1.3. This is one part of a sample in which the highest values are shown more often than they occur.

Test system: MIWI (PIWIL1) piRISC loaded with L1MC piRNA (30 nt)
Assay: pre-steady-state target cleavage rate (min^-1); MIWI and MILI are mouse PIWI proteins and EfPiwi is from a freshwater sponge; tags in brackets are library labels; higher = faster piRNA-guided slicing of the target
Conditions: guide: L1MC piRNA 5'p-UAACUAAAUACUAUGCAAGCUGUAGGUCCU
Method: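 Cleave-'n-Seq: a library of target RNAs (target site embedded in constant flanks, ACAGCATTCCGCGTTAGTGATATCCG... 5' flank; DNA-blocked outside the site) at 0.1 nM was incubated with 1 nM active mouse MILI or MIWI piRISC (synthetic 5'-monophosphorylated piRNA guide) with or without 500 nM mouse GTSF1 at 33 °C for 1 min to 16 h. Uncleaved targets were sequenced and normalised to non-target controls, and the pooled three trials were fitted to a burst-and-steady-state model to give the pre-steady-state cleavage rate (min^-1; k3 is constrained to at most 1e-4). Sequence is the target site only; target names encode pairing extent (gX:gY) and contiguous / 1-mismatch / 2-mismatch / bulge geometry. Fits with R² ≤ 0 are excluded.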

[1] = auxiliary factor: 500 nM mouse GTSF1
[2] = auxiliary factor: none (no GTSF1)

Row | Sequence | pre-steady-state target cleavage rate [1] | pre-steady-state target cleavage rate [2]
1 | UCGACCUACAGCUUGAUAGUAUUUAGUUA | 1.08 ± 0.067 | 0.00731 ± 0.0024
2 | UCCACCAUCAGCUUGCAUAGUAUUUAGUAA | 0.68 ± 0.029 | 0.0248 ± 0.0047
3 | UCCUCCAACAGCUUGCUUAGUAUUUAGUUA | 1.28 ± 0.054 | 0.0363 ± 0.0081
4 | UCCUGGAUCAGCUAUGCAUAGUAUUUAGUUA | 1.04 ± 0.073 | 0.0161 ± 0.0043
5 | UGGAGCUUCAGCUUGCAUAGUAUUUAGUUA | 1.34 ± 0.048 | 0.0706 ± 0.01
6 | UCCUGCUACAGCUUGCAUGUAUUUAGUUA | 0.413 ± 0.054 | 0.00516 ± 0.0026
7 | UGGACCGUACAGCUUGCAUAGUAUUUAGUUA | 1.24 ± 0.06 | 0.064 ± 0.0096
8 | UCCACCUAGAGCUUGCUUAGUAUUUAGUUA | 0.549 ± 0.044 | 0.0205 ± 0.0044
9 | UCCUGCAACAGCUUGGAUAGUAUUUAGUUA | 1.24 ± 0.1 | 0.0688 ± 0.012
10 | UCCUGCUACAGCUUGCAUUCUAUUUACAAA | 0.0158 ± 0.0068 | –
11 | AGGACCUACUGCUUGCAUAGUAUUUAGUUA | 1.21 ± 0.049 | 0.0777 ± 0.012
12 | UGGACCUACAGCUUGCAUAGUAUUAAGUUA | 0.719 ± 0.06 | 0.0363 ± 0.006
13 | UCCUCCUACAGCAUGCAUAGUAUUUAGUUA | 1.2 ± 0.051 | 0.0219 ± 0.0048
14 | AGGACCUAGAGCUUGCAUAGUAAUUAGUUA | 0.747 ± 0.047 | 0.0277 ± 0.0076
15 | UCCUGCUACAGUCUUGCAUAGUAUUUAGUUA | 0.643 ± 0.033 | 0.0274 ± 0.005
16 | UGCUCCUACAGCUUGCAUAGUAUUUAGUUA | 1.33 ± 0.047 | 0.0726 ± 0.012
17 | AGGACCAACUGCUUGCAUAGUAUUUAGUUA | 1.22 ± 0.056 | 0.0799 ± 0.014
18 | UCGACCUACAGCUUUGCAUAGUAUUUAGUUA | 1.4 ± 0.061 | 0.0371 ± 0.0078
19 | UCGAGCAACAGCUUGCAUAGUAUUUAGUUA | 1.29 ± 0.044 | 0.076 ± 0.013
20 | UCGACCUACAGUCUUGCAUAGUAUUUAGUUA | 1.16 ± 0.063 | 0.0611 ± 0.012

Row | Sequence | pre-steady-state target cleavage rate [1] | pre-steady-state target cleavage rate [2]
21 | AGGUCCUUCAGCUUGCAUAGUAUUUAGUUA | 1.42 ± 0.05 | 0.0947 ± 0.018
22 | UCCACCAACAGCUUGCAUAGUAUUUAGUUA | 1.06 ± 0.037 | 0.0618 ± 0.011
23 | UGGACCUACAGCUUAGCAUAGUAUUUAGUUA | 1.45 ± 0.08 | 0.0281 ± 0.0051
24 | UCCUGGUACAGCUAGCAUAGUAUUAAGUUA | 0.378 ± 0.051 | 0.00772 ± 0.0027
25 | UGGACCUACAGGUUGCAUAGUAAUUAGUUA | 0.731 ± 0.055 | 0.0177 ± 0.0042
26 | UCCUCCUACAGCUUGCAUGUAUUUAGUUA | 0.428 ± 0.051 | 0.00445 ± 0.0018
27 | UCCUGCUACAGCUUGCAAAGUAUUUAGAAA | 0.319 ± 0.043 | 0.00338 ± 0.0032
28 | UCGAUCUACAGCUUGCAUAGUAUUUAGUUA | 1.61 ± 0.05 | 0.072 ± 0.013
29 | UGGACCUACAGCUUGCAUAGUAUUUAGUA | 0.885 ± 0.062 | 0.0273 ± 0.0069
30 | UCCUGGAACAGCUUGCAUAGUUUUUAGUAA | 0.191 ± 0.025 | 0.0332 ± 0.01
31 | UCCACCUACACCUUGCAUAGUAUAUAGUUA | 0.543 ± 0.068 | 0.025 ± 0.0054
32 | UCGACCUAUAGCUUGCAUAGUAUUUAGUUA | 1.04 ± 0.055 | 0.0703 ± 0.014
33 | UGGACCUACAGCUUGCAUAGAAUUUACAAA | 0.29 ± 0.062 | –
34 | UCCUGGAACAGCUUGCAUACAAUUUAGUUA | 0.0117 ± 0.0047 | –
35 | UCGACCAACAGCUUCCAUAGUAUUUAGUUA | 0.0723 ± 0.016 | 0.0035 ± 0.0011
36 | UCCACGUACAGCUUGGAUAGUAUUUAGUUA | 1.14 ± 0.065 | 0.0509 ± 0.0081
37 | AGGACCUUCUGCUUGCAUAGUAUUUAGUUA | 1.24 ± 0.042 | 0.082 ± 0.015
38 | UCCUGGAACAGCUUGCUAUGUAUUUAGUUA | 0.0729 ± 0.011 | 0.00814 ± 0.0024
39 | UCCUGCUGCAGCUUGCAUAGUAUUUAGUUA | 1.27 ± 0.058 | 0.0512 ± 0.011
40 | UCCUGGUACAGCUUGCAUAGUAAAUUCAAA | 0.00975 ± 0.0053 | –

Row | Sequence | pre-steady-state target cleavage rate [1] | pre-steady-state target cleavage rate [2]
41 | UCGACCUACUGCUUGCAUAGUAUUUAGAUA | 0.273 ± 0.023 | 0.0197 ± 0.0035
42 | UCCUGCUACAGCUUGGUAAGUAUUUAGUUA | 0.0624 ± 0.011 | –
43 | UCGUCCUACUGCUUGCAUAGUAUUUAGUUA | 1.14 ± 0.048 | 0.0572 ± 0.0094
44 | UCCUGGAUGUGCUUGCAUAGUAUUUUGUAA | 0.0569 ± 0.016 | 0.00775 ± 0.0023
45 | UCCUCCUACAGCUUGCAUAGCUAUUUAGUUA | 0.0221 ± 0.01 | –
46 | UCGACCUACAGCUUGCAUAGUAUUAAGAUA | 0.248 ± 0.029 | 0.00627 ± 0.0027
47 | AGGAGCUAGAGCUUGCAUAGUAUUUAGUUA | 0.922 ± 0.049 | 0.0536 ± 0.0099
48 | UCCUCGUUCAGCUUGCAUAGUAUUUAGUUA | 1.4 ± 0.041 | 0.0653 ± 0.014
49 | UCCACCUACAGCUUGCAUAAUAUUUAGUUA | 0.552 ± 0.049 | 0.0203 ± 0.0032
50 | UCCUCCUACAGCUUGCAAAGUUUUUAGUUA | 0.352 ± 0.029 | 0.0137 ± 0.0033
51 | UCCUCACUACAGCUUGCAUAGUAUUUAGUUA | 0.676 ± 0.03 | 0.0551 ± 0.0082
52 | UCCUCGAACAGCUUGCAUAGUAUUUAGUUA | 1.39 ± 0.039 | 0.0825 ± 0.015
53 | UCCUGGAUGUGCUUGGAUAGUAUUAAGUUA | 0.0897 ± 0.022 | 0.00634 ± 0.0041
54 | UCCUGGAUGAGCUUGCAUAGUAUUUAGUAUA | 0.702 ± 0.054 | 0.0165 ± 0.0055
55 | AGGACCUUACAGCUUGCAUAGUAUUUAGUUA | 1.33 ± 0.06 | 0.0925 ± 0.016
56 | UCGACCUACAGCUUGCGUAGUAUUUAGUUA | 1.86 ± 0.066 | 0.0695 ± 0.018
57 | UCGACCUACUGCUUGGAUAGUAUUUAGUUA | 1.67 ± 0.068 | 0.0575 ± 0.0089
58 | UCGACCUAACAGCUUGCAUAGUAUUUAGUUA | 1.15 ± 0.069 | 0.0849 ± 0.017
59 | UCCUGGAUCAGCUUGCAUAGUAUUUAGUAA | 0.96 ± 0.047 | 0.0287 ± 0.0064
